Results published in PubChem BioAssay (NCATS).
Results filed as inconclusive are left out. Activity calls are given as the source filed them. Unless noted, the call rests on the fitted dose curve; in most records, active means well fitted cell-killing curve with a large enough effect; inconclusive means small, poorly fitted or top-dose-only effect; inactive means flat fitted curve, though single readings scatter.

How the values were obtained:
[1] = Cell Viability - LYMP2-025 (AID 976);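 further: series mostly up to about 92 µM; plate controls were DMSO only for no effect and tetraoctylammonium bromide control for full effect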
Method in brief: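 Cytotoxicity read as loss of intracellular ATP (luciferase luminescence) after 24 h compound treatment at 37 C. Uses LYMP2-025 lymphoblastoid cells in 1536-well format; Hill-equation modelling gives AC50; tetraoctylammonium bromide as positive control.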

[2] = Cell Viability - LYMP2-002 (AID 977);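 further: series mostly up to about 92 µM; plate controls were DMSO only for no effect and 92 µM tetraoctylammonium bromide for full effect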
Method in brief: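 In this qHTS viability screen, 2500 human lymphoblastoid cells per well receive compound for 24 hr at 37 C, and luciferase-based ATP luminescence gives the viability signal. Tetraoctylammonium bromide serves as positive control.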

[3] = Cell Viability - LYMP2-006 (AID 978); further: series mostly up to about 92 µM; on the % scale 0 is the no-effect control and ±100 the full control effect; nearly all actives have a fitted effect of over 60% in size
Method in brief: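 Human lymphoblastoid cells (LYMP2-006), 2500/well in complete medium, were treated with compound for 24 hr at 37 C. Cellular ATP was read by CellTiter-Glo luminescence after 30 min, and AC50 values came from Hill-equation fits of concentration-response data.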

[4] = Cell Viability - LYMP2-007 (AID 979);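 further: cells exposed to compound for 24 h before reading; 0% = DMSO only and the negative end = 92 µM tetraoctylammonium bromide; nearly all actives have a fitted effect of over 60% in size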
Method in brief: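 AC50 values come from Hill-equation fits of luminescent intracellular ATP (CellTiter-Glo, 30 min, room temperature) following 24 h compound exposure at 37 C. Cells: LYMP2-007 lymphoblastoid line, 2500 per well, in complete culture medium.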

[5] = Cell Viability - LYMP2-008 (AID 980); further: on the % scale 0 is the no-effect control and ±100 the full control effect; nearly all actives have a fitted effect of over 60% in size
Method in brief: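 Cytotoxicity determined from ATP-dependent luciferase luminescence (CellTiter-Glo) following 24 h compound exposure of human lymphoblastoid LYMP2-008 cells at 37 C. Concentration-response data fitted to the Hill equation to give AC50.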

[6] = Cell Viability - LYMP2-012 (AID 982);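 further: cellular ATP by luciferase luminescence where a drop means cytotoxicity; cells exposed to compound for one day before reading; 0% = DMSO only and full loss = 92 µM tetraoctylammonium bromide; nearly all actives have a fitted effect of over 55% in size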
[7] = Cell Viability - LYMP2-014 (AID 983);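 further: series mostly up to about 92 µM; plate controls were DMSO only for no effect and 92 µM tetraoctylammonium bromide for full effect; nearly all actives have a fitted effect of over 50% in size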
Method in brief: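 Intracellular ATP loss, read by luciferase luminescence, measures acute cytotoxicity after 24 h compound exposure of lymphoblastoid LYMP2-014 cells (2500/well, 37 C). Concentration-response data fitted to the Hill equation for AC50.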

[8] = Cell Viability - LYMP2-018 (AID 985);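 further: plate controls were DMSO only for no effect and tetraoctylammonium bromide at 92 µM for full effect; nearly all actives have a fitted effect of over 50% in size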
Method in brief: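 Viability read as CellTiter-Glo luminescence (cellular ATP) after 24 hr compound exposure at 37 C of 2500 LYMP2-018 lymphoblastoid cells/well, pre-plated 5 hr. Hill-equation modelling gave AC50.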

[9] = Cell Viability - LYMP2-020 (AID 986);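 further: series mostly up to about 92 µM; plate controls were DMSO only for no effect and tetraoctylammonium bromide at 92 µM for full effect; nearly all actives have a fitted effect of over 55% in size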
Method in brief: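 Cytotoxicity in qHTS format: luminescent ATP readout from CellTiter-Glo after 24 h compound exposure at 37 C in complete medium. LYMP2-020 lymphoblastoid cells were seeded at 2500/well; concentration-response data fitted to the Hill equation for AC50.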

[10] = Cell Viability - LYMP2-024 (AID 988);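 further: plate controls were DMSO only for no effect and 92 µM tetraoctylammonium bromide for full effect; nearly all actives have a fitted effect of over 60% in size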
Method in brief: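 Cytotoxicity was taken as a decrease in ATP (CellTiter-Glo luminescence) after 24 hr compound exposure at 37 C of LYMP2-024 lymphoblastoid cells, 2500 cells/well. Concentration-response data were fitted to the Hill equation to give AC50.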

[11] = Cell Viability - LYMP2-026 (AID 989); further: on the % scale 0 is the no-effect control and ±100 the full control effect; nearly all actives have a fitted effect of over 50% in size
Method in brief: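 Cytotoxicity read as ATP-dependent luminescence (CellTiter-Glo, 30 min room temperature) after 24 h compound treatment at 37 C. LYMP2-026 lymphoblastoid line seeded at 2500 cells/well; AC50 derived by standard Hill equation.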

[12] = Cell Viability - LYMP1-002 - Assay at 24 hr (AID 993); further: on the % scale 0 is the no-effect control and ±100 the full control effect
Method in brief: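 qHTS cytotoxicity at 24 h: CellTiter-Glo ATP luminescence in lymphoblastoid line LYMP1-002 incubated with compound at 37 °C. Concentration-response modeled with the Hill equation for AC50; tetraoctylammonium bromide served as positive control.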

[13] = Cell Viability - LYMP1-002 - Assay at 40 hr (AID 994)
Method in brief: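 Cytotoxicity was read as loss of cellular ATP (CellTiter-Glo luminescence) after 40 hr compound exposure at 37 C of 2500 LYMP1-002 lymphoblastoid cells per well. Concentration-response data were fitted with the standard Hill equation to give AC50.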

[14] = qHTS Assay for Identification of Small Molecule Inducers of Hypoxia Response (AID 2120; active means well fitted curve in the direction sought with a large enough effect in the signal ratio, with a control signal flat, not every such curve was filed as active; the % refers to the signal ratio; further: 0% is about no effect)
Method in brief: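 Reporter induction read as the CCF4 blue/green (460nm/530nm) emission ratio after 2.5 h dye loading at room temperature. ME-180 HRE-beta-lactamase cells received titrated compounds for 17 h at 37 degrees Celsius; AC50 values derived.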

[15] = target: Estrogen receptor (Homo sapiens) (UniProt P03372); assay: qHTS assay for small molecule antagonists of estrogen receptor alpha signaling (AID 588513; active means well fitted curve in the direction sought with a large enough effect in the signal ratio, with a control signal flat, not every such curve was filed as active; the % refers to the signal ratio; further: on the % scale 0 is the no-effect control and ±100 the full control effect)
Method in brief: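 ER-alpha-UAS-bla GripTite HEK 293 cells in 2% charcoal/dextran-treated FBS medium; compounds titrated (1:2, duplicate), then stimulated with 0.5 nM 17-beta-estradiol for 18 h at 37C. CCF4 beta-lactamase fluorescence; Hill-fit IC50 and efficacy.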

[16] = Cell Viability - LYMP2-010 (AID 981); further: on the % scale 0 is the no-effect control and ±100 the full control effect; nearly all actives have a fitted effect of over 55% in size
Method in brief: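 CellTiter-Glo ATP luminescence measured cytotoxicity after 24 h compound exposure at 37 C. LYMP2-010 cells were seeded at 2500/well, with tetraoctylammonium bromide as control; concentration-response curves gave AC50 values by the Hill equation.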

[17] = Cell Viability - LYMP2-016 (AID 984); further: on the % scale 0 is the no-effect control and ±100 the full control effect; nearly all actives have a fitted effect of over 55% in size
Method in brief: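 Human lymphoblastoid LYMP2-016 cells, 2500 per well, treated with compounds for 24 h at 37 C. Viability read as intracellular ATP by CellTiter-Glo luminescence after 30 min at room temperature; AC50 from Hill fits of concentration-response.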

[18] = Cell Viability - LYMP2-022 (AID 987)
Method in brief: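 Cytotoxicity read as decreased cellular ATP (CellTiter-Glo luminescence, 30 min room temperature) after 24 hours compound exposure of 2500 lymphoblastoid LYMP2-022 cells/well at 37 C. Concentration-response data fitted with standard Hill equation for AC50.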

[19] = target: Estrogen receptor (Homo sapiens) (UniProt P03372); assay: qHTS assay for small molecule agonists of estrogen receptor alpha signaling (AID 588514; calls by dose curve;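 further: 0% = vehicle only and 100% = reference agonist; nearly all actives have a fitted effect of over 70% in size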)
Method in brief: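 EC50 and efficacy came from Hill fits of beta-lactamase reporter signal (CCF4 dye, 2 h at room temperature) scaled between DMSO and 20 nM 17-beta-estradiol. Agonist mode: HEK293 ER-alpha-UAS-bla cells in charcoal/dextran-stripped serum medium, 18 h compound exposure at 37 C.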

[20] = target: Androgen receptor (Homo sapiens) (UniProt P10275); assay: qHTS assay for small molecule agonists of androgen receptor signaling (AID 588515; active means well fitted curve in the direction sought with a large enough effect in the signal ratio, with a control signal flat; the % refers to the signal ratio; further: on the % scale 0 is the no-effect control and ±100 the full control effect); conditions: AR-UAS-bla HEK293, beta-lactamase ratio, agonist 16 h; stronger effect = higher value
Method in brief: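 Stimulation of an AR-responsive β-lactamase reporter in GripTite HEK293 cells was measured after 16 h compound exposure at 37 °C, via CCF4 fluorescence after 2 h RT. EC50 from Hill fits, normalized to R1881 at 30 nM.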

Sequence of Estrogen receptor (Homo sapiens) (P03372 whole entry, looked up): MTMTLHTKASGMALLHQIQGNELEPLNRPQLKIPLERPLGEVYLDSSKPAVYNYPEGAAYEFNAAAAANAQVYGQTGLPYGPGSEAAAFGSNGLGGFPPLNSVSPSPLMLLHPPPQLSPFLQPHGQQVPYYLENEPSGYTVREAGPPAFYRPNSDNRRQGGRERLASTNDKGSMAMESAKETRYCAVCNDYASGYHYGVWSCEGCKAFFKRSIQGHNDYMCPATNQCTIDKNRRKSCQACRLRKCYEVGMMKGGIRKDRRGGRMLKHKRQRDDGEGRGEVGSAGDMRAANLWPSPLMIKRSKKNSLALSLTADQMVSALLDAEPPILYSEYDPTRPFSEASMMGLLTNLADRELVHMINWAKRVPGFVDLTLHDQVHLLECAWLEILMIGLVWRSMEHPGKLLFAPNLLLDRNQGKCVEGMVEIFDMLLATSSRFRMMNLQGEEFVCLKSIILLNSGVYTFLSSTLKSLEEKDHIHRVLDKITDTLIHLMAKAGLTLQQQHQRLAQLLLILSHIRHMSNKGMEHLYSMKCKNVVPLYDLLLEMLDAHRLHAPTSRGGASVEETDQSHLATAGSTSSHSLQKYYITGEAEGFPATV
Sequence of Androgen receptor (Homo sapiens) (P10275 whole entry, looked up): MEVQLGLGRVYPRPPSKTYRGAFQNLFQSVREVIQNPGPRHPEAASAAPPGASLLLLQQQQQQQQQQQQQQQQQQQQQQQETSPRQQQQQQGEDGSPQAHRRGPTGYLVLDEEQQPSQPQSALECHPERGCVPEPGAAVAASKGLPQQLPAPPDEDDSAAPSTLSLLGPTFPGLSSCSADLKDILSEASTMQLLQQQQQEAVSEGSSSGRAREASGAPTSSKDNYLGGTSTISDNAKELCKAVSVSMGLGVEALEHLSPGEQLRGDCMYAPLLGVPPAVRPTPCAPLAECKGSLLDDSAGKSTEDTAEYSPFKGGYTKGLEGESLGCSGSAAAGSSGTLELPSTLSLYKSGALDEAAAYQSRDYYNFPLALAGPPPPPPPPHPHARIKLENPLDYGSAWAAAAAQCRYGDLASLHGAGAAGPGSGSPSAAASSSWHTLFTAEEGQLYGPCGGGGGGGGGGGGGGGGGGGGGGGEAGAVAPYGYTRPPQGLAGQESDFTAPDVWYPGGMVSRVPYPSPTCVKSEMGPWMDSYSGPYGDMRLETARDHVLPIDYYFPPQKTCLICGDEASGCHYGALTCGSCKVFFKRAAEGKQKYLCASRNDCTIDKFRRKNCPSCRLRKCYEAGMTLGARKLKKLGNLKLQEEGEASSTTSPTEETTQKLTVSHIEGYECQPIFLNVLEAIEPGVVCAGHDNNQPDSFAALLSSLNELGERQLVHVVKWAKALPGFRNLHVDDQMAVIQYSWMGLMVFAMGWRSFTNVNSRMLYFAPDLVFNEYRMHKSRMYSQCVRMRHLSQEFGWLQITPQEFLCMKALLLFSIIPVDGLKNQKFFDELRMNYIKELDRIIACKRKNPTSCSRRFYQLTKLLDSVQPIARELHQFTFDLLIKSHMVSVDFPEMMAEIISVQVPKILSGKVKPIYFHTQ

C=CCCCC
inactive: Potency [1] | Potency [2] | Potency [3] | Potency [4] | Potency [5] | Potency [6] | Potency [7] | Potency [8] | Potency [9] | Potency [10] | outcome [11] | Potency [12] | Potency [13] | outcome [14] | outcome [15]

CCOCCOCC
inactive: Potency [1] | Potency [2] | Potency [3] | Potency [4] | Potency [5] | Potency [16] | Potency [6] | Potency [7] | Potency [17] | Potency [8] | Potency [9] | Potency [18] | Potency [10] | Potency [12] | Potency [13] | outcome [14] | outcome [15]

ICCc1ccccc1
inactive: Potency [1] | Potency [2] | Potency [3] | Potency [4] | Potency [5] | Potency [6] | Potency [7] | Potency [17] | Potency [8] | Potency [9] | Potency [10] | outcome [11] | Potency [12] | Potency [13] | outcome [14] | outcome [15]

CC(C)(C)c1ccc(OCC2CO2)cc1 (stereo not drawn)
inactive: Potency [1] | Potency [2] | Potency [3] | Potency [4] | Potency [5] | Potency [16] | Potency [6] | Potency [7] | Potency [17] | Potency [8] | Potency [9] | Potency [10] | outcome [11] | Potency [12] | outcome [14] | outcome [15]

ClC/C=C/CCl
inactive: Potency [1] | Potency [2] | Potency [3] | Potency [4] | Potency [5] | Potency [16] | Potency [7] | Potency [8] | Potency [18] | outcome [11] | Potency [12] | Potency [13] | outcome [14] | outcome [15]

O=Cc1ccc(CO)o1
inactive: Potency [1] | Potency [2] | Potency [4] | Potency [5] | Potency [16] | Potency [6] | Potency [17] | Potency [9] | Potency [18] | outcome [11] | Potency [12] | Potency [13] | outcome [14] | outcome [15]

CCCC(Cl)CCCC(Cl)CCC(Cl)CCC(Cl)CCC(Cl)CCCC(Cl)CCC (stereo not drawn)
inactive: Potency [2] | Potency [3] | Potency [4] | Potency [5] | Potency [6] | Potency [17] | Potency [8] | Potency [9] | Potency [10] | outcome [11] | Potency [12] | Potency [13] | outcome [14] | Potency [19] | activation [20] -5.75%

Cc1cccc(C)c1
inactive: Potency [1] | Potency [2] | Potency [3] | Potency [4] | Potency [5] | Potency [16] | Potency [6] | Potency [7] | Potency [17] | Potency [8] | Potency [9] | Potency [18] | Potency [10] | outcome [11] | Potency [13] | outcome [14] | outcome [15]

Nc1cccc(C(F)(F)F)c1
inactive: Potency [2] | Potency [3] | Potency [4] | Potency [5] | Potency [16] | Potency [6] | Potency [7] | Potency [17] | Potency [8] | Potency [9] | Potency [18] | outcome [11] | Potency [12] | Potency [13] | outcome [14] | outcome [15]

Cc1ccc(Br)cc1
inactive: Potency [1] | Potency [2] | Potency [3] | Potency [4] | Potency [5] | Potency [16] | Potency [6] | Potency [7] | Potency [17] | Potency [8] | Potency [9] | Potency [10] | Potency [12] | Potency [13] | outcome [14] | outcome [15]

O=C(O[C@@H](C(=O)O)[C@@H](OC(=O)c1ccccc1)C(=O)O)c1ccccc1
inactive: Potency [1] | Potency [2] | Potency [4] | Potency [5] | Potency [16] | Potency [6] | Potency [7] | Potency [17] | Potency [9] | Potency [18] | outcome [11] | outcome [14] | outcome [15]

C=CCOC(=O)CCCCCCCC
inactive: Potency [1] | Potency [2] | Potency [3] | Potency [4] | Potency [5] | Potency [16] | Potency [6] | Potency [7] | Potency [9] | Potency [18] | outcome [11] | Potency [12] | Potency [13] | outcome [14] | outcome [15]

CCN(CC)c1cccc(O)c1
inactive: Potency [2] | Potency [3] | Potency [4] | Potency [5] | Potency [16] | Potency [6] | Potency [7] | Potency [17] | Potency [8] | Potency [9] | Potency [18] | Potency [10] | outcome [11] | Potency [12] | Potency [13] | outcome [14] | outcome [15]

FC(F)(F)c1ccccc1Cl
inactive: Potency [1] | Potency [2] | Potency [3] | Potency [4] | Potency [5] | Potency [16] | Potency [6] | Potency [7] | Potency [17] | Potency [8] | Potency [9] | Potency [18] | Potency [10] | Potency [12] | Potency [13] | outcome [14] | outcome [15]

CC=C(Cl)Cl
inactive: Potency [1] | Potency [2] | Potency [3] | Potency [4] | Potency [5] | Potency [16] | Potency [6] | Potency [7] | Potency [17] | Potency [8] | Potency [9] | Potency [18] | Potency [10] | outcome [11] | Potency [12] | Potency [13] | outcome [14] | outcome [15]

CNC(=O)c1ccccc1
inactive: Potency [1] | Potency [2] | Potency [3] | Potency [4] | Potency [5] | Potency [16] | Potency [6] | Potency [7] | Potency [17] | Potency [9] | Potency [18] | Potency [10] | outcome [11] | Potency [12] | Potency [13] | outcome [14] | outcome [15]

Nc1cccc2c(=O)[nH][nH]c(=O)c12
inactive: Potency [1] | Potency [2] | Potency [3] | Potency [4] | Potency [5] | Potency [6] | Potency [7] | Potency [9] | Potency [18] | outcome [11] | Potency [12] | outcome [14] | outcome [15]

C/C(C=O)=C/c1ccccc1
inactive: Potency [2] | Potency [3] | Potency [4] | Potency [5] | Potency [16] | Potency [6] | Potency [7] | Potency [17] | Potency [8] | Potency [9] | Potency [18] | Potency [10] | outcome [11] | Potency [12] | Potency [13] | outcome [14] | outcome [15]
